The results in this text go back to PubChem BioAssay (NCI).

Structures are written as SMILES. The panel holds about 83,000 compounds, 20% with a hit somewhere; the sample as a whole holds those more often.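 Negative percent growth values reflect cell death: -40 means 40% of the cells present at the start died, and -100 means all died.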 Calls of active or inactive are those of the source. How the source made its calls: active means growth percent below 10; inactive means the rest.

The test deals with MDA-MB-435 melanoma. Nature of the test: NCI-60 one-dose screen, 48 h (100 = growth as untreated, 0 = no growth, -100 = all killed). The settings on record: 10 µM.
As to `COc1ccc(-c2cc3c(nn2)-c2ccccc2C3=O)cc1`, the growth was 10.4% (inactive). For `CCCCC(=O)c1ccc(OC)cc1`, the growth was 98.7% (inactive).

As to `N=c1c(C(=O)OCc2ccccc2)ncc(CCl)n1O`, the growth was 96.1% (inactive). `CCOC(=O)c1ccc(Nc2sc(C(=O)c3cccc([N+](=O)[O-])c3)c(N)c2C#N)cc1`: the growth was -2.02% (active). Regarding `COC(=O)c1ccccc1N(C)C`, the growth was 108% (inactive). As to `CC1(C(=O)O)NC(C(=O)O)Cc2c1[nH]c1ccccc21` (configuration not stated), the growth is 94.6% (inactive). In the case of `NCCC(=O)c1ccc(Cl)cc1`, the growth is 110% (inactive). As to `CC(=O)/C(Cc1ccccc1)=N/O`, the growth is 103% (inactive). For `Cc1cccc(CO)c1`, the growth was 108% (inactive). With `CC1(C)/C(=C\CO)C2CCC1C2` (configuration not stated), the growth was 123% (inactive). Regarding `CC1C(=O)c2ccccc2CC1C(=O)O` (configuration not stated), the growth is 108% (inactive). `CC12CC3CC1C(C(=O)O2)C3C(=O)O` (configuration not stated): the growth is 109% (inactive). Regarding `CC(C)CCOC(=O)c1ccccc1`, the growth was 106% (inactive).

With `O=C1C[C@H](c2ccccc2)[C@H](c2ccccc2)C1`, the growth was 108% (inactive).

As for `O=c1cc(-c2ccccc2)oc2c1ccc1ccccc12`, the growth was 88.6% (inactive). In the case of `O=C(CCl)N1CCN(C/C=C/c2ccccc2)CC1` it was 85% (inactive); in that of `COC(=O)c1cccnc1`, 105% (inactive); in that of `CC(=O)NCc1cc(C)c(C)cc1C`, 114% (inactive). Next, `C#CCSc1nnnn1-c1ccc(Br)c(C)c1`: 95.8% (inactive). Consider `C=CCNC(=O)c1ccc(OC)cc1`, for which the growth was 109% (inactive). As to `O=C1Cc2ccccc2C(=O)O1`, the growth is 107% (inactive).

`Cc1ccccc1C1N=C2Oc3ccccc3C=C2C(=O)N1` (configuration not stated): the growth is -57.7% (active).
